In PubChem BioAssay AID463173 (ICCB-Longwood Screening Facility, Harvard Medical School, 2010):
Out of some 52,000 compounds screened, about 4,300 (8.3%) were called active. Many of the other results were omitted from the sample, so actives are more common in it than they were. A number with no mark means an inactive call. No stated cut-off is given here; in the data, active means survival mostly below about 52% (no sharp cut-off); inactive means mostly above about 56%.

test system: DeltatarO mutant; assay: growth inhibition of S. aureus wild type versus tarO mutant, primary screen, teichoic acid synthesis inhibitors, RN4220, OD600 (AID 463173); conditions: OD600, 18 h, stronger effect = lower value, screened at 18.75 µg/mL (by protocol)

Compared with `CCOC(=O)c1c(C)[nH]c(C)c1S(=O)(=O)N(C)CC(=O)Nc1cc(Cl)ccc1C`, `CCOC(=O)c1c(S(=O)(=O)N2CCCC(C(=O)NCc3cccc(OC)c3)C2)c(C)n(C)c1C` (centres undefined) is higher in survival: 94% for the first, 117% for the second.

First: COc1ccc(S(=O)(=O)c2cn(C)c3cc(N4CCOCC4)c(F)cc3c2=O)cc1
Second: CCn1c(=O)cc(OCC(=O)N2CCN(c3ccc(OC)cc3)CC2)c2ccccc21
The survival of the first is higher: 96% for the first, 71% for the second.

Going from `CCc1cccc(CC)c1NC1=NS(=O)(=O)c2ccccc21` to `COc1ccc(OC)c(CNC(=O)c2nn(C)c3c2CS(=O)(=O)c2ccccc2-3)c1`, the survival rises from 70% to 74%.

First: Cc1cc(N2CCN(c3ccc(F)cc3)CC2)n2cnnc2n1
Second: Cc1cc(C(=O)N2CCN(c3ccccc3)CC2)c2c(C)nn(-c3cccc(F)c3)c2n1
The survival of the first is lower: 79% for the first, 91% for the second.

Compared with `COc1ccc(-c2cn3cccnc3n2)cc1NC(=O)Nc1ccc(Cl)cc1`, `CCc1ccc(-n2nc(C)c3c(C(=O)Nc4ccc(Cl)cc4)cc(C)nc32)cc1` is lower in survival: 84% for the first, 66% for the second.

First: CCc1cccc(C)c1NC(=O)CSc1nnc(CC)n2c1cc1occc12
Second: CCc1nnc(SC(CC)C(=O)Nc2cc(C)ccc2C)c2cc3occc3n12 (centres undefined)
The survival of the first is lower: 67% for the first, 79% for the second.

Compared with `O=C(CSc1nncn2c1cc1occc12)Nc1ccc(F)c(Cl)c1`, `COc1ccc(NC(=O)CSc2nncn3c2cc2occc23)c(OC)c1` is higher in survival: 65% for the first, 69% for the second.

Compared with `Cc1cc(C)c(NC(=O)CSc2nncn3c2cc2oc(C)cc23)c(C)c1`, `CCc1ccccc1NC(=O)CSc1nncn2c1cc1oc(C)cc12` is lower in survival: 65% for the first, 62% for the second.

Going from `CCc1nnc(SC(CC)C(=O)Nc2ccc(OC)c(Cl)c2)c2cc3occc3n12` (centres undefined) to `CCC(Sc1nncn2c1cc1oc(C)cc12)C(=O)Nc1ccc(F)cc1` (centres undefined), the survival falls from 72% to 54%.

Compared with `CC(C)c1ccc(NC(=O)c2ccc(F)c(S(=O)(=O)N3CCCC3)c2)cc1`, `Cc1cc(C(=O)Nc2ccc(C(C)C)cc2)c2c(C)nn(-c3ccccc3)c2n1` is lower in survival: 74% for the first, 73% for the second.

Compared with `Cc1ccccc1C(=O)N1CCCCC1CCN1CCCCC1` (centres undefined), `O=C(CNCC1CCCO1)Nc1ccccc1-n1cccc1` (centres undefined) is lower in survival: 80% for the first, 70% for the second.

Going from `Cc1ccc(S(=O)(=O)N2CC=C(c3ccc(F)cc3)CC2)cc1` to `Cc1ccc(-n2nc(C)c3c(C(=O)NCCc4ccc(S(N)(=O)=O)cc4)cc(C)nc32)cc1`, the survival rises from 87% to 118%.

Going from `Cc1nn2c(=O)cc(COC(=O)c3ccccc3NC(=O)c3cccs3)nc2s1` to `CSc1cccc(NC(=O)Cn2nc(C)c3sc4ccccc4c3c2=O)c1`, the survival rises from 74% to 83%.

Going from `COc1ccc(CN(Cc2ccco2)C(=O)c2ccccc2F)cc1` to `Cc1oc(-c2ccc(C(=O)NCCc3ccc(Cl)cc3)cc2)nc1CSc1ccccc1`, the survival rises from 74% to 83%.

Going from `CCOc1ccc(C2C(=O)N(C3CCCCCC3)CC(=O)N2Cc2ccc(C)cc2)cc1OC` (centres undefined) to `COc1ccc(-c2nc(CN3CCC(C(=O)NCCCN4CCN(c5ccccc5F)CC4)CC3)c(C)o2)cc1OC`, the survival falls from 96% to 70%.

Compared with `CC1(C)Oc2ccc3ccc(=O)oc3c2-c2cn[nH]c21`, `COc1ccccc1CNc1ccc(-c2nc(C)no2)cc1[N+](=O)[O-]` is lower in survival: 69% for the first, 68% for the second.

Going from `Cc1nc2sccn2c(=O)c1S(=O)(=O)Nc1cccc(Cl)c1C` to `Cc1cccc(NS(=O)(=O)c2c(C)nc3sccn3c2=O)c1C`, the survival rises from 68% to 108%.

Compared with `CCCCC(CC)C(=O)Nc1nnc(C(C)C)s1` (centres undefined), `CCCCN(CCCC)S(=O)(=O)c1ccc(NC(=O)c2c(-c3ccccc3)noc2C)cc1` is lower in survival: 91% for the first, 60% for the second.

Going from `O=C(CN1C(=O)CC(c2ccco2)Sc2ccccc21)Nc1ccc(Br)cc1` (centres undefined) to `O=C(CSc1nc2ccsc2c(=O)n1-c1ccc(Br)cc1)NCc1ccccc1`, the survival falls from 75% to 73%.

Compared with `O=C1CC(c2nnc(Cc3ccc(F)cc3Cl)o2)CN1c1ccccc1` (centres undefined), `Cc1ccc(C)c(N2CCN(C(=O)c3cc(C)nc4c3c(C)nn4-c3ccccc3)CC2)c1` is lower in survival: 133% for the first, 126% for the second.

Going from `COc1ccc(CNC(=O)c2ccc(-c3nc(CSc4ccccc4)c(C)o3)cc2)c(OC)c1` to `COc1ccc(OC)c(CNC(=O)c2ccc(-c3nc(CSc4ccccc4)c(C)o3)cc2)c1`, the survival rises from 85% to 120%.

First: CCc1ccc(CNC(=O)c2ccc(-c3nc(CSc4ccc(C)cc4)c(C)o3)cc2)cc1
Second: Cc1ccc(SCc2nc(-c3ccc(C(=O)NCc4ccc(Cl)cc4)cc3)oc2C)cc1
The survival of the first is lower: 67% for the first, 76% for the second.

Compared with `COc1ccc(CNC(=O)c2ccc(-c3nc(CSc4ccccc4)c(C)o3)cc2)cc1OC`, `COc1ccc(-c2noc(-c3ccc(NCc4ccccc4OC)c([N+](=O)[O-])c3)n2)cc1` is lower in survival: 78% for the first, 57% for the second.

Going from `Cc1ccc(NC(=O)CSc2nnc(-c3cc4occc4n3C)n2-c2ccccc2C)c(C)c1` to `Cc1ccc(NC(=O)COc2ccc(-c3nn(C)c(=O)c4ccccc34)cc2)c(C)c1`, the survival falls from 88% to 73%.

First: Cc1ccc(CSC2=Nc3ccccc3C3=NC(CCC(=O)NCc4cccs4)C(=O)N23)c(C)c1 (centres undefined)
Second: Cc1ccc(-n2nc(C)c3c(C(=O)NCCc4ccccc4)cc(C)nc32)cc1
The survival of the first is higher: 76% for the first, 70% for the second.

Going from `Cc1ccc2c(c1)cc(C(=O)Nc1ccc(F)cc1F)n2C` to `Cc1cc(C(=O)Nc2cccc(C)c2C)c2c(C)nn(-c3cccc(F)c3)c2n1`, the survival falls from 106% to 94%.

Compared with `COc1ccccc1NC(=O)CCCOc1cc(=O)n(C)c2ccccc12`, `COc1cc(OC)cc(-n2c(=O)c3ccccc3n(Cc3ccccc3C#N)c2=O)c1` is higher in survival: 114% for the first, 128% for the second.

Going from `Cn1c(=O)[nH]c(=O)c2[nH]c(NCCO)nc21` to `Cc1c(C(=O)Nc2ccccc2F)sc2nc3n(c(=O)c12)CCC3`, the survival rises from 80% to 87%.

Compared with `Cc1ccc(CNc2ccc(-c3nc(-c4cccnc4)no3)cc2[N+](=O)[O-])cc1`, `COc1ccccc1CNc1ccc(-c2nc(-c3cccnc3)no2)cc1[N+](=O)[O-]` is higher in survival: 75% for the first, 78% for the second.

Compared with `COc1ccccc1CNc1ccc(-c2nc(-c3ccccc3C)no2)cc1[N+](=O)[O-]`, `O=[N+]([O-])c1cc(-c2nc(-c3ccncc3)no2)ccc1NCc1ccccc1` is higher in survival: 91% for the first, 109% for the second.

First: CCOc1ccc(CNCCNC(=O)c2nonc2N)cc1
Second: Cc1ccc(-c2nc(C)c(CCNC(=O)c3ccccc3Br)s2)cc1
The survival of the first is higher: 84% for the first, 72% for the second.

Going from `CC1C(=NO)C(C)C(c2ccccc2)NC1c1ccccc1` (centres undefined) to `O=C(NCc1cccn1Cc1ccccc1)Nc1ccc(Br)cc1F`, the survival falls from 99% to 66%.

Going from `O=C(Nc1cc(Cl)ccc1O)c1nc2ncccn2n1` to `COc1ccc(NC(=O)c2cc(C)nc3c2c(C)nn3-c2cccc(Cl)c2C)c(OC)c1`, the survival rises from 74% to 88%.

Going from `CCOc1cc(C2C(C(=O)Nc3ccccc3)=C(C)Nc3ncnn32)cc(Br)c1O` (centres undefined) to `CCOc1cccc(C2Oc3nc(SC)nnc3-c3ccccc3N2C(C)=O)c1OC` (centres undefined), the survival falls from 102% to 59%.

Compared with `Cc1ccc2sc(N(CCCN(C)C)C(=O)c3ccco3)nc2c1C`, `CCc1cccc(C)c1NC(=O)c1cc(C)nc2c1c(C)nn2-c1cccc(Cl)c1C` is lower in survival: 128% for the first, 88% for the second.

First: COC(=O)CN1C(=O)CSc2ccc(S(=O)(=O)Nc3ccc(F)c(Cl)c3)cc21
Second: O=C(Cn1ccn(-c2ccc(F)c(F)c2)c(=O)c1=O)NCc1ccccc1
The survival of the first is higher: 83% for the first, 62% for the second.

First: CC(=O)c1cccc(NC(=O)c2cc3c(s2)-c2c(C)cccc2OC3)c1
Second: Cc1ccc(-n2nc(C)c3c(C(=O)Nc4ccc(Br)c(C)c4)cc(C)nc32)cc1
The survival of the first is higher: 120% for the first, 101% for the second.

Compared with `Cc1cc(C)c(NC(=O)c2cc(C)nc3c2c(C)nn3-c2cccc(F)c2)c(C)c1`, `CCc1ccc(-n2nc(C)c3c(C(=O)Nc4cc(OC)cc(OC)c4)cc(C)nc32)cc1` is higher in survival: 94% for the first, 102% for the second.

For `CCC(C(=O)Nc1ccc(C(=O)OC)cc1)n1c(=O)c(-c2ccccc2NC(C)=O)nc2ccccc21` (centres undefined), the survival was 94%.

With `Cc1cc2c(cc3c(SCC(=O)Nc4ccc(Cl)cc4F)nncn32)o1` the survival was 36% (active).
In the case of `Cc1cc(C)cc(NC(=O)CSc2nncn3c2cc2occc23)c1`, the survival is reported as 46% (active).
For `CCc1cccc(C)c1NC(=O)C(CC)Sc1nncn2c1cc1occc12` (centres undefined), the survival was 53% (active).
With `CCC(Sc1nncn2c1cc1occc12)C(=O)Nc1ccc(C)c(Cl)c1` (centres undefined) the survival was 36% (active).
In the case of `Cc1nc2sccn2c1-c1csc(Nc2cccc(Cl)c2C)n1`, the survival is reported as 15% (active).
For `COc1ccc(CNC(=O)c2ccc(-c3nc(CSc4ccc(C)cc4)c(C)o3)cc2)cc1OC`, the survival was -1% (active).
`COc1ccc(CNC(=O)c2ccc(-c3nc(CSc4ccc(C)cc4)c(C)o3)cc2)c(OC)c1` was tested, and the survival was 6% (active).
`Cc1ccc(SCc2nc(-c3ccc(C(=O)NCCc4ccc(Cl)cc4)cc3)oc2C)cc1` was tested, and the survival was -2% (active).
In the case of `COc1ccccc1CNc1ccc(-c2nc(-c3ccccn3)no2)cc1[N+](=O)[O-]`, the survival is reported as 43% (active).
With `Cc1ccc(CNc2ccc(-c3nc(-c4ccncc4)no3)cc2[N+](=O)[O-])cc1` the survival was 39% (active).
In the case of `COc1ccccc1CNc1ccc(-c2nc(-c3ccncc3)no2)cc1[N+](=O)[O-]`, the survival is reported as 45% (active).
For `Cc1ccc(NC(=O)c2cc(C)nc3c2c(C)nn3-c2cccc(Cl)c2C)c(C)c1`, the survival was -5% (active).
In the case of `Cc1cc(C(=O)Nc2cccc(C(F)(F)F)c2)c2c(C)nn(-c3cccc(F)c3)c2n1`, the survival is reported as 17% (active).
In the case of `Cc1ccc(CCNC(=O)c2cc(C)nc3c2c(C)nn3-c2ccc(C)cc2)cc1`, the survival is reported as 25% (active).
With `Cc1cc(C)cc(NC(=O)c2cc(C)nc3c2c(C)nn3-c2ccccc2)c1` the survival was -5% (active).
`CCc1ccc(-n2nc(C)c3c(C(=O)Nc4cccc(C(F)(F)F)c4)cc(C)nc32)cc1` was tested, and the survival was 20% (active).
For `Cc1ccc(C)c(N2CCN(C(=O)c3cc(C)nc4c3c(C)nn4-c3cccc(F)c3)CC2)c1`, the survival was 8% (active).
